Source: paper PMC4552634, “A New Set of Chemical Starting Points with Plasmodium falciparum Transmission-Blocking Potential for Antimalarial Drug Discovery” (PLoS ONE, 2015)
Screen size: about 13,000 compounds; about 3,200 (25%) showed an effect of 50% or more. This is one part of the list.

Each compound was assayed on P. falciparum stage V gametocytes. Details: 48 h, 5 µM; inhibitor.
Set-up: BacTiter-Glo ATP luminescence viability of purified stage V gametocytes in 384-well plates, per cent inhibition versus DMSO

Row | Structure (SMILES) | % Inhibition [%]
1 | COc1c(C2CCN(CCCCNC(=O)c3cc(-c4ccc(Cl)cc4)[nH]c3C)CC2)ccc2c1CCCC2 [TCMDC-135270] | 45.24
2 | CC1CC(C)CN(CCCNc2ccc(C(=O)Nc3ccc(C(F)(F)F)cc3)cc2[N+](=O)[O-])C1 (stereo not shown) [TCMDC-125680] | 38.66
3 | O=C(NCCCCN1CCC(c2ccc3c(c2O)CCCC3)CC1)c1ccc(NC(=O)c2ccc(Cl)cc2)cc1 [TCMDC-138645] | 88.57
4 | CCN(CC)C(=NC(=N)NCc1ccc(Cl)cc1)NCCCCCCNC(=NC(=N)NCc1ccc(Cl)cc1)N(CC)CC [TCMDC-131817] | 120
5 | CN1CCOc2ccc(Nc3nnc(-c4cccc(-c5cccnc5)c4)o3)cc2C1 [TCMDC-134278] | -13.91
6 | O=C(Cc1cnc[nH]1)Nc1ccc(-c2ccc(-c3nc4ccc(F)cc4[nH]3)cc2)cc1 [TCMDC-136781] | -5.638
7 | O=C(N[C@H]1CCN(Cc2ccc(OCCCN3CCCCC3)cc2)C1)c1ccc2ccccc2c1 [TCMDC-141775] | 63.18
8 | COc1ccccc1-n1ccnc1SCC(=O)Nc1cccc(C(F)(F)F)c1 [TCMDC-123546] | 51.1
9 | Cc1nc(-c2cccc(C(=O)NC3CCC(CCN4CCc5ccc(-c6cccnc6)cc5CC4)CC3)c2)no1 (stereo not shown) [TCMDC-140228] | -46.69
10 | Clc1cc(Nc2ncnc3sc(C#Cc4ncc[nH]4)cc23)ccc1OCc1ccccn1 [TCMDC-135429] | -6.463
11 | CCc1cn2c3c(cc(C(=O)N[C@@H](Cc4cccc(Cl)c4)[C@H](O)CNC4CC4)cc13)N(C)S(=O)(=O)CC2 [TCMDC-135648] | 29.4
12 | CC(Nc1ncc(-c2ccsc2)c(-c2nccs2)n1)c1ccc2c(c1)OCCO2 (stereo not shown) [TCMDC-125367] | -15.14
13 | CC[C@H]1CN2CC[C@H]1C[C@H]2[C@H](O)c1cc(-c2ccc(C)cc2)nc2ccc(OC)cc12 [TCMDC-141192] | 31.69
14 | C=CCNC(=O)C(C)c1ccc2cc(OC)ccc2c1 (stereo not shown) [TCMDC-132021] | 24.74
15 | O=C(Nc1cccc(CN2CCCN(Cc3ccc(O)cc3)CC2)c1)c1ccc2ccccc2n1 [TCMDC-141860] | 34.74
16 | CC(C)CNC(=O)c1cncc(-c2cccc(CNC3Cc4ccccc4C3)c2)c1 [TCMDC-134219] | -68.65
17 | Fc1ccc(-c2cc3ncnc(N4CCN(CCN5CCCC5)CC4)c3s2)cc1 [TCMDC-125053] | 6.032
18 | Cc1cc(=O)[nH]c(-n2nc(C)cc2NC(=O)CC(c2ccccc2)c2ccccc2)n1 [TCMDC-124944] | -15.6
19 | CC(C)c1ccc2oc(-c3ccc(NC(=O)c4ccc([N+](=O)[O-])o4)cc3)nc2c1 [TCMDC-124010] | 79.92
20 | COc1cc(OC)cc(-c2nn(-c3ccc([N+](=O)[O-])cc3C#N)c(=S)n2Cc2ccco2)c1 [TCMDC-134715] | 75.07

Row | Structure (SMILES) | % Inhibition [%]
21 | NC1CCN(Cc2ccc(-c3ccc(-c4nc5ccccc5[nH]4)s3)cc2)C1 (stereo not drawn) [TCMDC-133847] | 76.03
22 | O=C(NCc1cccc(F)c1)Nc1ccc(-c2cccc(-c3nc4ccc(F)cc4[nH]3)c2)cc1 [TCMDC-133296] | 0.06231
23 | CN(C)Cc1ccc(-c2cccc(NC(=O)c3cccc(Cl)c3)c2)cc1 [TCMDC-132644] | -4.056
24 | CN1N=C2c3ccccc3CCC2C1c1ccc(C#N)cc1 (stereo not drawn) [TCMDC-123771] | -59.69
25 | COc1ccc(-n2nc(C)c3c2NC(=O)CC3c2ccccc2OCc2ccccc2F)cc1 (stereo not drawn) [TCMDC-124907] | 2.012
26 | COC(=O)CN(C(=O)/C=C/c1ccc(Cl)c(Cl)c1)C1CCC(CN2CCC(c3c[nH]c4ccccc34)CC2)CC1 (stereo not drawn) [TCMDC-140320] | 0.7085
27 | O=C(O)c1ccc2nc(-c3ccc(-c4ccccc4)cc3)n(C3CCN(Cc4ccc(-c5ncc[nH]5)cc4)CC3)c2c1 [TCMDC-134669] | 12.72
28 | CC(=O)Nc1ccc(C(=O)Nc2cccc(-c3ccc(-c4nc5c(C)cccc5[nH]4)cc3)c2)cn1 [TCMDC-136823] | 57.24
29 | CCN1CCN(c2cc(C)c3cc(NC(=O)c4ccc(C(C)(C)C)cc4)ccc3n2)CC1 [TCMDC-125579] | -38.88
30 | CC(C)NC(=O)Cn1cc(C2CCN(CC3CCN(C(=O)/C=C/c4ccc(Cl)c(Cl)c4)CC3)CC2)c2ccccc21 [TCMDC-134172] | -9.49
31 | O=S(=O)(NC1CCCCN(Cc2ccccc2O)C1)c1ccc(C(F)(F)F)cc1 (stereo not shown) [TCMDC-141803] | -6.826
32 | CN(C)C(=S)NN=Cc1cccc(O)c1O [TCMDC-137879] | 23.09
33 | C=C(C)Cn1cc(C2CCN(CCN3CCC(CNC(=O)c4ccc(-c5ccc(C#N)cc5)cc4)CC3)CC2)c2ccccc21 [TCMDC-138854] | 103.5
34 | O=C(Cn1c(CCc2cccc(F)c2F)nc(=O)c2ccccc21)N(CCCN1CCCCC1)Cc1ccc(-c2ccc(C(F)(F)F)cc2)cc1 [TCMDC-141053] | 101.4
35 | O=C(Nc1ccc(F)c(F)c1)c1ccc(CN2CCCN(Cc3cccc(F)c3)CC2)cc1 [TCMDC-136389] | 9.307
36 | CCCCCCCn1c(=O)c(C(=O)Nc2c(C)cccc2C)c(O)c2ccccc21 [TCMDC-124465] | 13.41
37 | N#Cc1ccc2c(c1)CN(CCC1CCC(NC(=O)c3cc4cnccc4[nH]3)CC1)CC2 (stereo not shown) [TCMDC-139174] | -27.42
38 | COc1cc2c(C3CCN(CC4CCN(C(=O)/C=C/c5ccc(Cl)c(Cl)c5)CC4)CC3)c[nH]c2cn1 [TCMDC-140246] | -34.41
39 | CC(CNCc1cn(Cc2cc(Br)cc(Br)c2)c2ccccc12)CNc1cc(=O)c2ccccc2[nH]1 (stereo not shown) [TCMDC-140681] | 91.88
40 | CCCc1cc(N2CCC(c3ccccc3)(N3CCCCC3)CC2)nc(Nc2ccc(OC)cc2)n1 [TCMDC-132389] | -43.67
